Laboratory results from PubChem BioAssay (NCI).
The panel holds about 79,000 compounds, 15% with a hit somewhere; the sample as a whole holds those more often. Calls of active or inactive are those of the source. Cut-off read from the data, not from the text of the source: active = growth inhibition above about 70%; inactive = the rest.

What was measured:
[1] = NCI Yeast Anticancer Drug Screen. Data for the rad52 strain (AID 147);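 note: 0% = growth of vehicle-treated control cultures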; conditions: S. cerevisiae rad52 mutant growth inhibition, stronger effect = higher value
Outline: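 Vehicle-treated cultures served as the reference for growth inhibition of compound-exposed yeast bearing a DNA repair mutation.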

[2] = NCI Yeast Anticancer Drug Screen. Data for the wt1 strain (AID 149);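 note: 0% = growth of vehicle-treated wt1 cultures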; conditions: S. cerevisiae wt1 strain (SPY 50644) growth inhibition, stronger effect = higher value
Outline: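 wt1 strain grown with compound or vehicle; inhibition taken from the growth difference.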

[3] = NCI Yeast Anticancer Drug Screen. Data for the rad50EPP+ strain (AID 151);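 note: 0% = growth of vehicle-treated control cultures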; conditions: S. cerevisiae rad50 mutant strain, stronger effect = higher value
Outline: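 In this screen, rad50EPP+ yeast were exposed to compounds. Growth inhibition was scored against vehicle-treated controls.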

[4] = NCI Yeast Anticancer Drug Screen. Data for the mgt1 strain (AID 153); conditions: S. cerevisiae mgt1 mutant growth inhibition, stronger effect = higher value
Outline: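 mgt1 strain exposed; growth vs vehicle control recorded as inhibition.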

[5] = NCI Yeast Anticancer Drug Screen. Data for the rad50 strain (AID 155);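 note: 0% = growth of vehicle-only cultures of the same strain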; conditions: S. cerevisiae rad50 strain growth inhibition, stronger effect = higher value
Outline: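 DNA repair mutant yeast, compound exposure, growth read-out; inhibition is taken relative to vehicle.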

[6] = NCI Yeast Anticancer Drug Screen. Data for the mec2-1 strain (AID 157); conditions: S. cerevisiae mec2-1 strain, stronger effect = higher value
Outline: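 Vehicle-treated cultures served as reference for growth inhibition of compound-exposed mec2-1 yeast.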

[7] = NCI Yeast Anticancer Drug Screen. Data for the sgs1 mgt1 strain (AID 161);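 note: 0% = growth of cultures given vehicle only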; conditions: S. cerevisiae sgs1 mgt1 strain, stronger effect = higher value
Outline: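 Read-out: growth inhibition vs vehicle controls. Cells: mutant yeast strain deficient in DNA damage repair.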

[8] = NCI Yeast Anticancer Drug Screen. Data for the CLN2oe strain (AID 163);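 note: 0% = growth of vehicle-only control cultures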; conditions: S. cerevisiae CLN2oe strain, stronger effect = higher value
Outline: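 Inhibition relative to vehicle-treated yeast is reported. Cells: strain with genetic alteration in cell-cycle control, grown with compound.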

[9] = NCI Yeast Anticancer Drug Screen. Data for the cln2 rad14 strain (AID 165);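 note: 0% = growth equal to vehicle treated cultures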; conditions: S. cerevisiae cln2 rad14 strain, stronger effect = higher value
Outline: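 Each compound was tested on cln2 rad14 yeast. Inhibition of growth was calculated against vehicle-exposed controls.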

[10] = NCI Yeast Anticancer Drug Screen. Data for the bub3 strain (AID 167); conditions: S. cerevisiae bub3 mutant strain, stronger effect = higher value
Outline: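 In this screen, a yeast mutant lacking normal mitotic checkpoint function is challenged with compound. Relative growth versus vehicle gives the inhibition value.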

[11] = NCI Yeast Anticancer Drug Screen. Data for the wt2 strain (AID 169);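 note: 0% = growth of vehicle-treated yeast cultures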; conditions: S. cerevisiae wt2 strain growth inhibition, stronger effect = higher value
Outline: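 Inhibition of yeast growth was determined after compound treatment, normalised to controls receiving only vehicle.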

[12] = NCI Yeast Anticancer Drug Screen. Data for the mlh1 strain (AID 171);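 note: 0% = growth of vehicle-treated control cultures of the same strain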; conditions: S. cerevisiae mlh1 strain growth inhibition, stronger effect = higher value
Outline: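 Vehicle-normalised growth inhibition of a repair- or checkpoint-altered yeast strain following compound treatment.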

[13] = NCI Yeast Anticancer Drug Screen. Data for the sgs1 strain (AID 173);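 note: 0% = growth of vehicle-only control cultures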; conditions: S. cerevisiae sgs1 mutant, stronger effect = higher value
Outline: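 Screen format: yeast with repair or checkpoint alterations, compound exposure, growth read relative to vehicle.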

[14] = NCI Yeast Anticancer Drug Screen. Data for the mlh1 rad18 strain (AID 175); conditions: S. cerevisiae mlh1 rad18 strain growth inhibition, stronger effect = higher value
Outline: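 Vehicle-treated cultures served as the reference for growth inhibition in a yeast strain carrying DNA damage repair alterations exposed to each compound.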

[15] = NCI Yeast Anticancer Drug Screen. Data for the rad18 strain (AID 177); conditions: S. cerevisiae rad18 mutant growth inhibition, stronger effect = higher value
Outline: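 Test articles were incubated with altered yeast defective in DNA damage repair. Results are given as inhibition of growth versus vehicle.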

[16] = at 5.0 µM (retest, dose inferred, filed as 0.5)
[17] = at 50.0 µM (retest, dose inferred, filed as 5.0)

Measured: growth inhibition

c1ccc(Cc2cc(-c3ccccc3)n[nH]2)cc1
inactive: [1]; at 1.2 µM -7% | [1]; at 3.7 µM -5% | [1]; at 11.0 µM -12% | [1]; at 33.0 µM 0% | [1]; at 100.0 µM 59% | [2]; at 1.2 µM -6% | [2]; at 3.7 µM -10% | [2]; at 11.0 µM -15% | [2]; at 33.0 µM -16% | [2]; at 100.0 µM 44% | [3]; at 1.2 µM -3% | [3]; at 3.7 µM 1% | [3]; at 11.0 µM 5% | [3]; at 33.0 µM 22% | [3]; at 100.0 µM 58% | [4]; at 1.2 µM -4% | [4]; at 3.7 µM -8% | [4]; at 11.0 µM -11% | [4]; at 33.0 µM 8% | [4]; at 100.0 µM 50% | [5]; at 1.2 µM -10% | [5]; at 3.7 µM -19% | [5]; [16] -136% | [5]; at 11.0 µM 7% | [5]; at 33.0 µM 5% | [5]; [17] 31% | [5]; at 100.0 µM 60% | [6]; at 1.2 µM 2% | [6]; at 3.7 µM -4% | [6]; [16] -51% | [6]; at 11.0 µM -23% | [6]; at 33.0 µM -11% | [6]; [17] -13% | [6]; at 100.0 µM 43% | [7]; [16] -64% | [7]; [17] 46% | [8]; at 1.2 µM -8% | [8]; at 3.7 µM -8% | [8]; at 11.0 µM -14% | [8]; at 33.0 µM 0% | [8]; at 100.0 µM 55% | [9]; [16] -72% | [9]; [17] -13% | [10]; at 1.2 µM -15% | [10]; at 3.7 µM -5% | [10]; [16] -59% | [10]; at 11.0 µM 9% | [10]; at 33.0 µM 37% | [10]; [17] 62% | [11]; at 1.2 µM -3% | [11]; at 3.7 µM -4% | [11]; at 11.0 µM -7% | [11]; at 33.0 µM 10% | [11]; at 100.0 µM 52% | [12]; at 1.2 µM 4% | [12]; at 3.7 µM -12% | [12]; at 11.0 µM -11% | [12]; at 33.0 µM 5% | [12]; at 100.0 µM 55% | [13]; at 1.2 µM -3% | [13]; at 3.7 µM -11% | [13]; at 11.0 µM -5% | [13]; at 33.0 µM 27% | [13]; at 100.0 µM 69% | [14]; [16] -125% | [14]; [17] 9% | [15]; at 1.2 µM -5% | [15]; at 3.7 µM -4% | [15]; at 11.0 µM -1% | [15]; at 33.0 µM 19% | [15]; at 100.0 µM 61%
active: [5]; at 50.0 µM 97% | [6]; at 50.0 µM 97% | [7]; at 50.0 µM 89.8% | [9]; at 50.0 µM 70.4% | [10]; at 50.0 µM 93.8% | [10]; at 100.0 µM 80% | [14]; at 50.0 µM 96.8%

CN1CCN(C(=O)/C=C/C(=O)c2ccccc2)CC1
inactive: [1]; at 1.2 µM 4% | [1]; at 3.7 µM 11% | [1]; at 11.0 µM 24% | [1]; at 33.0 µM 63% | [2]; at 1.2 µM 4% | [2]; at 3.7 µM 12% | [2]; at 11.0 µM 24% | [2]; at 33.0 µM 47% | [3]; at 1.2 µM 4% | [3]; at 3.7 µM 13% | [3]; at 11.0 µM 31% | [3]; at 33.0 µM 50% | [3]; at 100.0 µM 66% | [4]; at 1.2 µM 2% | [4]; at 3.7 µM 10% | [4]; at 11.0 µM 34% | [5]; at 1.2 µM -3% | [5]; at 3.7 µM -8% | [5]; [16] 9% | [5]; at 11.0 µM 23% | [5]; at 33.0 µM 69% | [5]; [17] -3% | [6]; at 1.2 µM 2% | [6]; at 3.7 µM 12% | [6]; [16] -3% | [6]; at 11.0 µM 35% | [6]; at 33.0 µM 67% | [6]; [17] -3% | [7]; [16] 6% | [7]; [17] -9% | [9]; [16] 39% | [9]; [17] -10% | [10]; at 1.2 µM -3% | [10]; at 3.7 µM 3% | [10]; [16] 7% | [10]; at 11.0 µM 28% | [11]; at 1.2 µM 1% | [11]; at 3.7 µM 10% | [11]; at 11.0 µM 36% | [13]; at 1.2 µM 5% | [13]; at 3.7 µM 15% | [13]; at 11.0 µM 42% | [14]; [16] -5% | [14]; [17] 7% | [15]; at 1.2 µM 2% | [15]; at 3.7 µM 11% | [15]; at 11.0 µM 38%
active: [1]; at 100.0 µM 86% | [2]; at 100.0 µM 87% | [4]; at 33.0 µM 79% | [4]; at 100.0 µM 95% | [5]; at 50.0 µM 93.3% | [5]; at 100.0 µM 90% | [6]; at 50.0 µM 95% | [6]; at 100.0 µM 94% | [7]; at 50.0 µM 95.5% | [9]; at 50.0 µM 72.8% | [10]; at 33.0 µM 80% | [10]; [17] 91% | [10]; at 50.0 µM 82.5% | [10]; at 100.0 µM 90% | [11]; at 33.0 µM 76% | [11]; at 100.0 µM 93% | [13]; at 33.0 µM 84% | [13]; at 100.0 µM 95% | [14]; at 50.0 µM 97.5% | [15]; at 33.0 µM 84% | [15]; at 100.0 µM 95%
